Test results as given in PubChem BioAssay AID1159580 (chemical genetic matrix, 2015).
Among all 5,500 compounds or so, about 2,000 (36%) were called active. Another 18% or so got no clear call; they are omitted. Rule as the data show it: active = normalized growth mostly below about 0.91 (no sharp cut-off); inconclusive = no clear call, values can overlap the other calls; inactive = mostly above about 0.92. Some of the results follow.

Experiment: chemical genetic growth profiling, strain panel (AID 1159580);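 also: tested at 20 µM; growth read once vehicle control cultures reached saturation at 30 °C; 1 = growth at the plate median or of vehicle wells; lower values mean less growth of the strain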
Details: growth OD

Measured: normalized growth

NC(=O)c1cc([N+](=O)[O-])cc([N+](=O)[O-])c1
active: S. cerevisiae deletion strains, locus YNL248C, strain rpa49, active compounds read low 0.879
inactive: S. cerevisiae deletion strains, locus YJR075W, strain HOC1, active compounds read low 1 | S. cerevisiae deletion strains, locus YKL009W, strain mrt4, active compounds read low 0.985 | S. cerevisiae deletion strains, locus YKL068W, active compounds read low 1 | S. cerevisiae deletion strains, locus YKL085W, strain MDH1 (second series), active compounds read low 0.999 | S. cerevisiae deletion strains, locus YKL085W, strain MDH1, active compounds read low 0.999 | S. cerevisiae deletion strains, locus YKL160W, strain elf1, active compounds read low 1.01 | S. cerevisiae deletion strains, locus YKL190W, strain CNB1, active compounds read low 1.01 | S. cerevisiae deletion strains, locus YKR001C, strain vps1, active compounds read low 0.997 | S. cerevisiae deletion strains, locus YKR026C, strain gcn3, active compounds read low 1.02 | S. cerevisiae deletion strains, locus YKR091W, strain srl3, active compounds read low 1.02 | S. cerevisiae deletion strains, locus YLL001W, strain dnm1, active compounds read low 1.06 | S. cerevisiae deletion strains, locus YLL026W, active compounds read low 1.01 | S. cerevisiae deletion strains, locus YLL041C, strain sdh2, active compounds read low 1 | S. cerevisiae deletion strains, locus YLR027C, strain aat2, active compounds read low 0.989 | S. cerevisiae deletion strains, locus YLR039C, strain RIC1, active compounds read low 1.24 | S. cerevisiae deletion strains, locus YLR058C, strain SHM2, active compounds read low 1.01 | S. cerevisiae deletion strains, locus YLR102C, strain apc9, active compounds read low 1 | S. cerevisiae deletion strains, locus YLR113W, strain HOG1, active compounds read low 0.988 | S. cerevisiae deletion strains, locus YLR221C, strain rsa3, active compounds read low 1.02 | S. cerevisiae deletion strains, locus YLR258W, strain gsy2, active compounds read low 1 | S. cerevisiae deletion strains, locus YLR262C, strain YPT6 (second series), active compounds read low 1.11 | S. cerevisiae deletion strains, locus YLR262C, strain YPT6, active compounds read low 1.2 | S. cerevisiae deletion strains, locus YLR268W, strain sec22, active compounds read low 0.963 | S. cerevisiae deletion strains, locus YLR320W, strain mms22, active compounds read low 1.01 | S. cerevisiae deletion strains, locus YLR330W, strain CHS5, active compounds read low 1.02 | S. cerevisiae deletion strains, locus YLR342W, strain FKS1 (second series), active compounds read low 1.02 | S. cerevisiae deletion strains, locus YLR342W, strain FKS1, active compounds read low 1.02 | S. cerevisiae deletion strains, locus YLR357W, strain rsc2, active compounds read low 1 | S. cerevisiae deletion strains, locus YLR370C, strain arc18, active compounds read low 1.02 | S. cerevisiae deletion strains, locus YLR371W, strain rom2, active compounds read low 0.998 | S. cerevisiae deletion strains, locus YLR384C, strain iki3, active compounds read low 1.02 | S. cerevisiae deletion strains, locus YLR418C, strain cdc73, active compounds read low 0.861 | S. cerevisiae deletion strains, locus YML016C, strain PPZ1, active compounds read low 1.03 | S. cerevisiae deletion strains, locus YML032C, strain rad52, active compounds read low 0.974 | S. cerevisiae deletion strains, locus YML120C, strain ndi1, active compounds read low 1.02 | S. cerevisiae deletion strains, locus YML124C, strain tub3, active compounds read low 0.998 | S. cerevisiae deletion strains, locus YMR058W, strain fet3, active compounds read low 0.955 | S. cerevisiae deletion strains, locus YMR078C, strain ctf18, active compounds read low 0.999 | S. cerevisiae deletion strains, locus YMR125W, strain sto1, active compounds read low 1.01 | S. cerevisiae deletion strains, locus YMR129W, active compounds read low 1.02 | S. cerevisiae deletion strains, locus YMR205C, strain PFK2, active compounds read low 1.04 | S. cerevisiae deletion strains, locus YMR223W, strain ubp8, active compounds read low 0.979 | S. cerevisiae deletion strains, locus YMR231W, strain pep5, active compounds read low 1.01 | S. cerevisiae deletion strains, locus YMR307W, strain GAS1, active compounds read low 0.972 | S. cerevisiae deletion strains, locus YNL067W, strain RPL9B, active compounds read low 0.999 | S. cerevisiae deletion strains, locus YNL071W, strain lat1, active compounds read low 0.998 | S. cerevisiae deletion strains, locus YNL128W, strain TEP1, active compounds read low 0.982 | S. cerevisiae deletion strains, locus YNL183C, strain NPR1, active compounds read low 0.935 | S. cerevisiae deletion strains, locus YNL209W, strain ssb2, active compounds read low 1.01 | S. cerevisiae deletion strains, locus YNL233W, strain BNI4, active compounds read low 1.01 | S. cerevisiae deletion strains, locus YNL250W, strain rad50, active compounds read low 1.01 | S. cerevisiae deletion strains, locus YNL271C, strain bni1, active compounds read low 0.974 | S. cerevisiae deletion strains, locus YNL298W, strain CLA4, active compounds read low 0.983 | S. cerevisiae deletion strains, locus YNL307C, strain MCK1, active compounds read low 0.979 | S. cerevisiae deletion strains, locus YNL322C, strain KRE1 (second series), active compounds read low 1.04 | S. cerevisiae deletion strains, locus YNL322C, strain KRE1, active compounds read low 1.02 | S. cerevisiae deletion strains, locus YNR049C, strain mso1, active compounds read low 1.01 | S. cerevisiae deletion strains, locus YNR052C, strain pop2, active compounds read low 0.985 | S. cerevisiae deletion strains, locus YOL006C, strain TOP1, active compounds read low 0.927 | S. cerevisiae deletion strains, locus YOL012C, strain htz1 0.763 | S. cerevisiae deletion strains, locus YOL147C, strain pex11, active compounds read low 0.998 | S. cerevisiae deletion strains, locus YOR001W, strain rrp6, active compounds read low 0.984 | S. cerevisiae deletion strains, locus YOR061W, strain CKA2, active compounds read low 1.01 | S. cerevisiae deletion strains, locus YOR069W, strain VPS5, active compounds read low 1.01 | S. cerevisiae deletion strains, locus YOR070C, strain gyp1, active compounds read low 1 | S. cerevisiae deletion strains, locus YOR080W, strain dia2, active compounds read low 1.02 | S. cerevisiae deletion strains, locus YOR083W, strain WHI5, active compounds read low 1.02 | S. cerevisiae deletion strains, locus YOR106W, strain vam3, active compounds read low 1 | S. cerevisiae deletion strains, locus YOR136W, strain idh2, active compounds read low 0.993 | S. cerevisiae deletion strains, locus YOR144C, strain elg1, active compounds read low 0.998 | S. cerevisiae deletion strains, locus YOR184W, strain ser1, active compounds read low 0.976 | S. cerevisiae deletion strains, locus YOR231W, strain MKK1, active compounds read low 0.963 | S. cerevisiae deletion strains, locus YOR265W, strain rbl2, active compounds read low 1 | S. cerevisiae deletion strains, locus YOR270C, strain vph1, active compounds read low 1.02 | S. cerevisiae deletion strains, locus YOR290C, strain snf2, active compounds read low 1.01 | S. cerevisiae deletion strains, locus YOR316C, strain cot1, active compounds read low 0.995 | S. cerevisiae deletion strains, locus YPL051W, strain arl3, active compounds read low 0.97 | S. cerevisiae deletion strains, locus YPL055C, strain LGE1, active compounds read low 0.96 | S. cerevisiae deletion strains, locus YPL078C, strain atp4, active compounds read low 1.01 | S. cerevisiae deletion strains, locus YPL106C, strain sse1, active compounds read low 1.02 | S. cerevisiae deletion strains, locus YPL240C, strain hsp82, active compounds read low 1.01 | S. cerevisiae deletion strains, locus YPL241C, strain CIN2, active compounds read low 1.03 | S. cerevisiae deletion strains, locus YPL256C, strain CLN2, active compounds read low 0.965 | S. cerevisiae deletion strains, locus YPR119W, strain clb2, active compounds read low 1 | S. cerevisiae deletion strains, locus YPR141C, strain kar3, active compounds read low 1 | S. cerevisiae deletion strains, locus YPR163C, strain tif3, active compounds read low 0.995 | S. cerevisiae deletion strains, locus YPR167C, strain met16, active compounds read low 0.992 | S. cerevisiae deletion strains, strain wtn01, active compounds read low 0.98 | S. cerevisiae strains, strain wild type, active compounds read low 1.01
